Hit rate of the full screen: of about 5,500 compounds, about 2,000 (36%) were called active. Roughly 18% stayed inconclusive and do not appear here. Cut-off read from the data, not from the text of the source: active = normalized growth mostly below about 0.91 (no sharp cut-off); inconclusive = no clear call, values can overlap the other calls; inactive = mostly above about 0.92. This is one part of the list.
Experiment: chemical genetic growth profiling, strain panel (AID 1159580);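 note: tested at 20 µM; growth read once vehicle control cultures reached saturation at 30 °C; 1 = growth at the plate median or of vehicle wells; lower values mean less growth of the strain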
Settings: growth OD

Measured: normalized growth

CC1=CC(=O)C2=C(C)CC(O)C3C(C)C(=O)OC3C12 (stereo not drawn)
inactive: S. cerevisiae deletion strains, locus YBR021W, strain FUR4, stronger effect = lower value 1.01 | S. cerevisiae deletion strains, locus YBR229C, strain ROT2, stronger effect = lower value 1 | S. cerevisiae deletion strains, locus YCL029C, strain bik1, stronger effect = lower value 1.02 | S. cerevisiae deletion strains, locus YDL035C, strain GPR1, stronger effect = lower value 1.03 | S. cerevisiae deletion strains, locus YDL074C, strain BRE1, stronger effect = lower value 1.06 | S. cerevisiae deletion strains, locus YDL101C, strain DUN1, stronger effect = lower value 1.01 | S. cerevisiae deletion strains, locus YDL185W, strain tfp1, stronger effect = lower value 1.02 | S. cerevisiae deletion strains, locus YDL192W, strain arf1, stronger effect = lower value 1.01 | S. cerevisiae deletion strains, locus YDR101C, strain arx1, stronger effect = lower value 1.06 | S. cerevisiae deletion strains, locus YDR162C, strain NBP2, stronger effect = lower value 0.989 | S. cerevisiae deletion strains, locus YDR318W, strain mcm21, stronger effect = lower value 0.994 | S. cerevisiae deletion strains, locus YDR388W, stronger effect = lower value 1.02 | S. cerevisiae deletion strains, locus YDR502C, strain sam2, stronger effect = lower value 1.04 | S. cerevisiae deletion strains, locus YEL061C, strain CIN8, stronger effect = lower value 1 | S. cerevisiae deletion strains, locus YER110C, stronger effect = lower value 1.02 | S. cerevisiae deletion strains, locus YER155C, strain BEM2, stronger effect = lower value 1 | S. cerevisiae deletion strains, locus YER167W, strain BCK2, stronger effect = lower value 1 | S. cerevisiae deletion strains, locus YGL078C, strain dbp3, stronger effect = lower value 1.03 | S. cerevisiae deletion strains, locus YGL086W, strain mad1, stronger effect = lower value 1.04 | S. cerevisiae deletion strains, locus YGL248W, strain PDE1, stronger effect = lower value 0.997 | S. cerevisiae deletion strains, locus YGR135W, strain pre9, stronger effect = lower value 1.02 | S. cerevisiae deletion strains, locus YGR229C, strain SMI1, stronger effect = lower value 1.01 | S. cerevisiae deletion strains, locus YGR252W, strain gcn5, stronger effect = lower value 0.969 | S. cerevisiae deletion strains, locus YHR030C, strain SLT2, stronger effect = lower value 0.999 | S. cerevisiae deletion strains, locus YHR079C, strain IRE1 (second series), stronger effect = lower value 1.02 | S. cerevisiae deletion strains, locus YHR094C, strain hxt1, stronger effect = lower value 1.01 | S. cerevisiae deletion strains, locus YHR129C, strain ARP1, stronger effect = lower value 1.01 | S. cerevisiae deletion strains, locus YHR200W, strain rpn10, stronger effect = lower value 1.02 | S. cerevisiae deletion strains, locus YIL066C, strain RNR3, stronger effect = lower value 0.993 | S. cerevisiae deletion strains, locus YIL073C, strain SPO22, stronger effect = lower value 1.08 | S. cerevisiae deletion strains, locus YIL125W, strain kgd1, stronger effect = lower value 1.03 | S. cerevisiae deletion strains, locus YIR030C, strain dcg1, stronger effect = lower value 1.01 | S. cerevisiae deletion strains, locus YJL095W, strain BCK1, stronger effect = lower value 0.985 | S. cerevisiae deletion strains, locus YJL134W, strain LCB3, stronger effect = lower value 0.996 | S. cerevisiae deletion strains, locus YJL168C, strain set2, stronger effect = lower value 1.01 | S. cerevisiae deletion strains, locus YJL187C, strain SWE1 (second series), stronger effect = lower value 0.997 | S. cerevisiae deletion strains, locus YJR043C, strain POL32, stronger effect = lower value 1.01 | S. cerevisiae deletion strains, locus YJR075W, strain HOC1, stronger effect = lower value 0.992 | S. cerevisiae deletion strains, locus YKL009W, strain mrt4, stronger effect = lower value 1.01 | S. cerevisiae deletion strains, locus YKL068W, stronger effect = lower value 0.999 | S. cerevisiae deletion strains, locus YKL085W, strain MDH1 (second series), stronger effect = lower value 0.992 | S. cerevisiae deletion strains, locus YKL085W, strain MDH1, stronger effect = lower value 0.992 | S. cerevisiae deletion strains, locus YKL190W, strain CNB1, stronger effect = lower value 1.01 | S. cerevisiae deletion strains, locus YKR001C, strain vps1, stronger effect = lower value 1.05 | S. cerevisiae deletion strains, locus YLR039C, strain RIC1, stronger effect = lower value 1.07 | S. cerevisiae deletion strains, locus YLR058C, strain SHM2, stronger effect = lower value 0.99 | S. cerevisiae deletion strains, locus YLR102C, strain apc9, stronger effect = lower value 1.02 | S. cerevisiae deletion strains, locus YLR262C, strain YPT6, stronger effect = lower value 1.04 | S. cerevisiae deletion strains, locus YLR268W, strain sec22, stronger effect = lower value 1.07 | S. cerevisiae deletion strains, locus YLR330W, strain CHS5, stronger effect = lower value 1.01 | S. cerevisiae deletion strains, locus YLR342W, strain FKS1 (second series), stronger effect = lower value 1.06 | S. cerevisiae deletion strains, locus YLR371W, strain rom2, stronger effect = lower value 1.05 | S. cerevisiae deletion strains, locus YLR418C, strain cdc73, stronger effect = lower value 1.01 | S. cerevisiae deletion strains, locus YML016C, strain PPZ1, stronger effect = lower value 1 | S. cerevisiae deletion strains, locus YML032C, strain rad52, stronger effect = lower value 0.988 | S. cerevisiae deletion strains, locus YML124C, strain tub3, stronger effect = lower value 1.01 | S. cerevisiae deletion strains, locus YMR078C, strain ctf18, stronger effect = lower value 1.03 | S. cerevisiae deletion strains, locus YMR223W, strain ubp8, stronger effect = lower value 0.99 | S. cerevisiae deletion strains, locus YMR307W, strain GAS1, stronger effect = lower value 1.02 | S. cerevisiae deletion strains, locus YNL067W, strain RPL9B, stronger effect = lower value 1 | S. cerevisiae deletion strains, locus YNL153C, strain GIM3, stronger effect = lower value 0.999 | S. cerevisiae deletion strains, locus YNL233W, strain BNI4, stronger effect = lower value 1 | S. cerevisiae deletion strains, locus YNL250W, strain rad50, stronger effect = lower value 1.03 | S. cerevisiae deletion strains, locus YNL271C, strain bni1, stronger effect = lower value 1.02 | S. cerevisiae deletion strains, locus YNL298W, strain CLA4, stronger effect = lower value 1.01 | S. cerevisiae deletion strains, locus YNL307C, strain MCK1, stronger effect = lower value 1.03 | S. cerevisiae deletion strains, locus YNL322C, strain KRE1, stronger effect = lower value 1 | S. cerevisiae deletion strains, locus YNR052C, strain pop2, stronger effect = lower value 1.01 | S. cerevisiae deletion strains, locus YOL006C, strain TOP1, stronger effect = lower value 1.13 | S. cerevisiae deletion strains, locus YOL012C, strain htz1 0.87 | S. cerevisiae deletion strains, locus YOL147C, strain pex11, stronger effect = lower value 1.03 | S. cerevisiae deletion strains, locus YOR061W, strain CKA2, stronger effect = lower value 1.01 | S. cerevisiae deletion strains, locus YOR069W, strain VPS5, stronger effect = lower value 1 | S. cerevisiae deletion strains, locus YOR136W, strain idh2, stronger effect = lower value 1.03 | S. cerevisiae deletion strains, locus YOR144C, strain elg1, stronger effect = lower value 1.01 | S. cerevisiae deletion strains, locus YOR184W, strain ser1, stronger effect = lower value 1.06 | S. cerevisiae deletion strains, locus YOR316C, strain cot1, stronger effect = lower value 1.01 | S. cerevisiae deletion strains, locus YPR119W, strain clb2, stronger effect = lower value 1.02 | S. cerevisiae deletion strains, locus YPR141C, strain kar3, stronger effect = lower value 1 | S. cerevisiae deletion strains, locus YPR163C, strain tif3, stronger effect = lower value 1.01 | S. cerevisiae deletion strains, locus YPR167C, strain met16, stronger effect = lower value 1.03 | S. cerevisiae deletion strains, strain wtn01, stronger effect = lower value 1.08 | S. cerevisiae strains, strain wild type, stronger effect = lower value 0.998

Reference: PubChem BioAssay AID1159580 (chemical genetic matrix, 2015)
